Measured values taken from PubChem BioAssay.
“And” between values parts separate entries of the source, which are not always exact repeats. Equal entries are not always repeated. For some of these results: Results with a measured potency or affinity are listed apart. The source made the active and inactive calls.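 Rule for the calls, unless noted: active = thallium flux through the channel raised or lowered by more than 3 SD from vehicle-only wells, actives on both sides; inactive = the rest.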

Legend:
[1] = yeast 75Q aggregation reduction – 75Q-TubU reporter (AID 1593); settings: Yeast 75Q polyglutamine aggregation reporter
[2] = restoration of touch response, mutant HTT neurons – whole organism, C. elegans mechanosensory neurons, N-terminal huntingtin (AID 1599); settings: C. elegans polyQ-huntingtin mechanosensory neurons, stronger effect = higher value
[3] = blockers of cytochrome c efflux from mitochondria – biochemical, purified mitochondria (AID 1603); settings: stronger effect = lower value;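 note: mouse liver mitochondria challenged with calcium chloride; signal normalized to the plate average as 100%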
[4] = polyglutamine aggregate formation blockers (AID 1604); settings: polyglutamine-induced protein aggregation inhibition assay; stronger effect = higher value; tested at 2.5 µM
[5] = glutamate transport activators, MN-1 cells, MN-1 cell line (AID 1612); settings: MN-1 motor neuron cells, stronger effect = higher value;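 note: tested at 1 µM final; 0% = mean of DMSO vehicle wells on each plate; positive means more glutamate uptake than control and negative means less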
[6] = 75Q-TubH aggregate inhibition, S. cerevisiae, yeast (AID 1616); settings: S. cerevisiae 75Q-TubH polyglutamine aggregation suppression; stronger effect = higher value
[7] = signal quenchers or enhancers, Cy5 substrate/SSB – biochemical, NIH Clinical Collection, E. coli SSB, artefact control for HCV NS3 helicase inhibitor project (AID 743268; call rule not given here); settings: Cy5-oligo bound E. coli SSB, fluorescence interference
[8] = test system: Hepatitis C virus NS3 helicase; assay: blockers of NS3h binding to DNA – biochemical, fluorescence polarization, NIH Clinical Collection, primary screen (AID 743270; call rule not given here); settings: NS3 helicase binding to Cy5-dT15 DNA, stronger effect = higher value, concentration not given here
[9] = biological target: Single-stranded DNA-binding protein (Escherichia coli (strain K12)) (UniProt P0AGE0); assay: SSB-ssDNA binding inhibitors – biochemical, fluorescence polarization, NIH Clinical Collection, counter-screen for HCV NS3 helicase inhibitor project (AID 743271; in the data active = inhibition above about 28%); settings: E. coli SSB-DNA binding, stronger effect = higher value, concentration not given here
[10] = compounds distorting NS3 helicase fluorescence signal – biochemical, NIH Clinical Collection, artefact control for HCV NS3 helicase inhibitor project (AID 743272; call rule not given here;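 note: HCV NS3 helicase with a Cy5 labelled single stranded DNA probe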); settings: fluorescence interference counterscreen, HCV NS3 helicase assay; stronger effect = lower value
[11] = blockers of cellular phospholipid synthesis – cell-based, LOPAC library, screen 4, primary screen (AID 1347384; call rule not given here); settings: animal cells, phospholipid biosynthesis inhibition screen; at 10 µM
[12] = test system: F380Y; assay: BK channel mutant inhibitors and activators – cell-based, U2OS BacMam, thallium flux, beta subunits, selectivity assay, profiling panel (AID 1259406); settings: U2OS BacMam BK variants, at 30 µM;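 note: initial slope of Thallos dye fluorescence rise after thallium is added; log ratio against the mean of 0.3% DMSO vehicle wells on the same plate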
[13] = test system: F380Y/beta1; assay: as above; settings: U2OS BacMam BK variants, at 30 µM
[14] = test system: F380Y/beta2Delta; assay: as above; settings: U2OS BacMam BK variants, at 30 µM
[15] = test system: F380Y/beta4; assay: as above; settings: U2OS BacMam BK variants, at 30 µM
[16] = biological target: Calcium-activated potassium channel subunit alpha-1 (Homo sapiens) + Leucine-rich repeat-containing protein 26 (Homo sapiens) (UniProt Q12791+Q2I0M4); assay: as above; settings: U2OS BacMam BK variants, F380Y/Slo1WT/gamma1, at 30 µM
[17] = test system: R275C; assay: as above; settings: U2OS BacMam BK variants, at 30 µM
[18] = test system: R275C/beta1; assay: as above; settings: U2OS BacMam BK variants, at 30 µM
[19] = test system: R275C/beta2Delta; assay: as above; settings: U2OS BacMam BK variants, at 30 µM
[20] = test system: R275C/beta4; assay: as above; settings: U2OS BacMam BK variants, at 30 µM

Chain of Calcium-activated potassium channel subunit alpha-1 (Homo sapiens) + Leucine-rich repeat-containing protein 26 (Homo sapiens) (Q2I0M4 whole entry, looked up, one chain of several): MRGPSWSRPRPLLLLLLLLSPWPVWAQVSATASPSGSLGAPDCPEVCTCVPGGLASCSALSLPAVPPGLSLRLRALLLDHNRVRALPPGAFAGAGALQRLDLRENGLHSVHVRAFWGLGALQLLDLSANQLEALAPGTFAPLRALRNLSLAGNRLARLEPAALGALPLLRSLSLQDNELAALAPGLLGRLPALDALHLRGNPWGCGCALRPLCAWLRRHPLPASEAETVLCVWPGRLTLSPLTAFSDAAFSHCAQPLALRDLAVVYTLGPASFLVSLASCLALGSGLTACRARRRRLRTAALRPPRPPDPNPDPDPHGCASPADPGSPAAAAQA

SMILES	score [1]	rescue above control [2]	cytochrome c release ratio [3]	inhibition of aggregation [4]	glutamate uptake change [5]	aggregation suppression score [6]	fluorescence ratio [7]	inhibition [8]	inhibition [9]	fluorescence ratio [10]	outcome [11]	log fold change Tl+ flux [12]	log fold change Tl+ flux [13]	log fold change Tl+ flux [14]	log fold change Tl+ flux [15]	log fold change Tl+ flux [16]	log fold change Tl+ flux [17]	log fold change Tl+ flux [18]	log fold change Tl+ flux [19]	log fold change Tl+ flux [20]
COc1cc(Cc2cnc(N)nc2N)cc(OC)c1OC	1.11	11.6	0.82	83.3%	-5.77%	1.24	0.97 (inactive)	-3.18% (inactive)	0.29% (inactive)	0.95 (inactive)	inactive	0.00407 (inactive)	0.057 (inactive)	-0.0235 (inactive)	0.0143 (inactive)	-0.00393 (inactive)	0.00151 (inactive)	-0.051 (inactive)	-0.0321 (inactive)	0.00256 (inactive)
COc1c2occc2cc2ccc(=O)oc12	0.85	6.17	2.13	72.4%	-3.48%	0.937	0.98 (inactive)	-3.18% (inactive)	-5.05% (inactive)	1.02 (inactive)	–	-0.0152 (inactive)	0.0099 (inactive)	-0.0131 (inactive)	0.0241 (inactive)	0.011 (inactive)	0.0168 (inactive)	-0.00904 (inactive)	0.0233 (inactive)	0.0801 (inactive)
Cc1cc(NS(=O)(=O)c2ccc(N)cc2)no1	1.35	-4.83	0.69	58.6%	12.1%	1.36	1.03 (inactive)	0.45% (inactive)	-0.48% (inactive)	1 (inactive)	–	-0.0179 (inactive)	-0.0321 (inactive)	0.0172 (inactive)	-0.00222 (inactive)	-0.00437 (inactive)	0.00714 (inactive)	0.00387 (inactive)	-0.00735 (inactive)	-0.0559 (inactive)
O=C1CN(/N=C/c2ccc([N+](=O)[O-])o2)C(=O)N1	0.72	4.47	0.76	41.5%	23.4%	0.814	–	–	–	–	–	–	–	–	–	–	–	–	–	–
CN/C(=C\[N+](=O)[O-])NCCSCc1ccc(CN(C)C)o1	1.61	-10.5	0.8	71.9%	-10.5%	1.66	0.103 (active)	0.45% (inactive)	6.39% (inactive)	0.89 (inactive)	inactive	-0.0669 (inactive)	-0.0094 (inactive)	0.0319 (inactive)	0.0499 (inactive)	-0.0244 (inactive)	0.017 (inactive)	0.0242 (inactive)	-0.00414 (inactive)	-0.0213 (inactive)
COC(=O)C1=C(C)NC(C)=C(C(=O)OCCN(C)Cc2ccccc2)C1c1cccc([N+](=O)[O-])c1 (configuration not stated)	1.16	19.4	1.07	11.1%	-14.8%	0.61	1.15 (inactive)	-1.36% (inactive)	7.91% (inactive)	0.91 (inactive)	inactive	-0.089 (inactive)	-0.0357 (inactive)	-0.158 (active)	-0.137 (active)	-0.059 (inactive)	-0.031 (inactive)	-0.044 (inactive)	0.0144 (inactive)	0.196 (active)
COC(=O)C1=C(C)NC(C)=C(C(=O)OC)C1c1ccccc1[N+](=O)[O-]	0.82	8.1	0.98	15.2%	-6.86%	0.369	0.94 (inactive)	-1.19% (inactive)	1.44% (inactive)	0.9 (inactive)	inactive	–	–	–	–	–	–	–	–	–
N=c1nc(N2CCCCC2)cc(N)n1O	1.58	3.83	1.17	22.5%	7.03%	1.83	0.1 (active)	-9.55% (inactive)	-5.05% (inactive)	1.03 (inactive)	inactive	-0.0693 (inactive)	0.0169 (inactive)	-0.0535 (inactive)	-0.0416 (inactive)	0.00253 (inactive)	-0.0452 (inactive)	-0.0046 (inactive)	-0.0232 (inactive)	0.0196 (inactive)
CC(C)(C)NCC(O)c1ccc(O)c(CO)c1 (configuration not stated)	1.14	0.08	3.64	25%	-8.12%	0.989	0.96 (inactive)	-1.19% (inactive)	2.98% (inactive)	0.94 (inactive)	inactive	–	–	–	–	–	–	–	–	–
CCCC(CCC)C(=O)O	1.39	2.58	0.86	40.9%	-8.08%	0.716	1.04 (inactive)	-1.36% (inactive)	-1.24% (inactive)	0.99 (inactive)	inactive	-0.0169 (inactive)	-0.0195 (inactive)	0.0329 (inactive)	0.0134 (inactive)	-0.023 (inactive)	0.0376 (inactive)	-0.0394 (inactive)	0.0234 (inactive)	0.0354 (inactive)
CN1[C@@H]2CC(OC(=O)[C@H](CO)c3ccccc3)C[C@H]1[C@@H]1O[C@@H]12 (some centres not stated)	–	–	–	–	–	–	0.95 (inactive)	-1.98% (inactive)	1.44% (inactive)	0.9 (inactive)	–	–	–	–	–	–	–	–	–	–
CC(C)(C(=O)O)c1ccc(C(O)CCCN2CCC(C(O)(c3ccccc3)c3ccccc3)CC2)cc1 (configuration not stated)	–	–	–	–	–	–	1.07 (inactive)	-4.09% (inactive)	1.05% (inactive)	1.04 (inactive)	inactive	-0.178 (active)	-0.0158 (inactive)	-0.00892 (inactive)	-0.0315 (inactive)	0.0201 (inactive)	0.00746 (inactive)	-0.0122 (inactive)	-0.0184 (inactive)	0.0234 (inactive)
O=C(O)COCCN1CCN(C(c2ccccc2)c2ccc(Cl)cc2)CC1 (configuration not stated)	–	–	–	–	–	–	–	-12.3% (inactive)	-1.24% (inactive)	1.01 (inactive)	inactive	0.0594 (inactive)	0.0627 (inactive)	0.0743 (active)	0.0511 (inactive)	0.0148 (inactive)	0.0304 (inactive)	0.109 (inactive)	0.056 (inactive)	0.0338 (inactive)
C[N+]1(C)CCC(OC(=O)C(O)(c2ccccc2)C2CCCC2)C1 (configuration not stated)	–	–	–	–	–	–	1.05 (inactive) and 1.06 (inactive)	2.77% (inactive) and 0.45% (inactive)	1.44% (inactive) and 1.81% (inactive)	1.05 (inactive) and 1 (inactive)	–	-0.0314 (inactive) and -0.0508 (inactive)	0.0124 (inactive) and -0.000209 (inactive)	0.0168 (inactive) and -0.0515 (inactive)	-0.00589 (inactive) and 0.00112 (inactive)	-0.0241 (inactive) and -0.0355 (inactive)	-0.0259 (inactive) and -0.0857 (inactive)	0.0143 (inactive) and 0.0309 (inactive)	0.0449 (inactive) and -0.0318 (inactive)	0.0451 (inactive) and -0.0272 (inactive)
Clc1ccccc1CN1CCc2sccc2C1	–	–	–	–	–	–	–	–	–	–	–	-0.26 (active)	-0.0989 (active)	-0.214 (active)	-0.152 (active)	-0.00222 (inactive)	-0.105 (inactive)	-0.145 (active)	-0.13 (active)	-0.0465 (inactive)
CC(C)n1c(/C=C/[C@@H](O)C[C@@H](O)CC(=O)O)c(-c2ccc(F)cc2)c2ccccc21	–	–	–	–	–	–	1.05 (inactive)	-2.27% (inactive)	2.57% (inactive)	1.03 (inactive)	–	0.0848 (inactive)	0.0905 (inactive)	0.0465 (inactive)	8.3e-05 (inactive)	0.11 (active)	-0.0365 (inactive)	0.145 (active)	0.135 (active)	0.103 (inactive)
O=C(NCC1CCCCN1)c1cc(OCC(F)(F)F)ccc1OCC(F)(F)F (configuration not stated)	–	–	–	–	–	–	1.08 (inactive)	-15% (inactive)	19.4% (inactive)	0.81 (inactive)	–	–	–	–	–	–	–	–	–	–
CC(C)(C)c1ccc(C(O)CCCN2CCC(C(O)(c3ccccc3)c3ccccc3)CC2)cc1 (configuration not stated)	0.48	–	4.87	4.76%	-7.35%	0.868	–	–	–	–	inactive	–	–	–	–	–	–	–	–	–
Cc1ccc(/C(=C\CN2CCCC2)c2ccccn2)cc1	1.45	-10.7	1.11	23.8%	-7.2%	0.939	–	–	–	–	inactive	–	–	–	–	–	–	–	–	–
O=C(O)c1cn(C2CC2)c2cc(N3CCNCC3)c(F)cc2c1=O	1.22	13.4	1.03	20.6%	-1.59%	1.3	–	–	–	–	–	–	–	–	–	–	–	–	–	–
CC(C)c1c(C(=O)Nc2ccccc2)c(-c2ccccc2)c(-c2ccc(F)cc2)n1CC[C@@H](O)C[C@@H](O)CC(=O)O	–	–	–	–	–	–	–	–	–	–	inactive	–	–	–	–	–	–	–	–	–
CC(C)(C)CC(C)(C)c1ccc(OCCOCC[N+](C)(C)Cc2ccccc2)cc1	-0.06	0	15.9	58.6%	-11.3%	-0.0343	–	–	–	–	–	–	–	–	–	–	–	–	–	–
